Screening data from PubChem.
A selection: hits, their analogues and other compounds. The true share with any hit is near 9.8%.
HTT cytoprotect – Huntington cell model cytoprotection by ATP luminescence. Potency, µM (titrated, usually from 56.4 µM), hits mostly activators. PC12 HTT-Q103 induced, cytoprotection, ATP luminescence, 40 h. 0.14% of 230,000 active; further: nearly all actives have a fitted effect of over 45% in size
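Compounds were screened for protection of PC12 cells against cell death after tebufenozide induction (100 nM final) of mutant Huntingtin exon 1 (Q103) fused to GFP.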
JMJD2E inh – inhibitors of human JMJD2E histone demethylase. Potency, µM (top dose mostly 57.1 µM), hits mostly inhibitors. JMJD2E catalytic domain, FDH-coupled NADH fluorescence (FDH is formaldehyde dehydrogenase). B2RXH2. 1.6% of 230,000 active; active means well fitted inhibition curve with a large enough effect, not every such curve was filed as active; inconclusive means small, poorly fitted or top-dose-only effect, or another doubt; inactive means no such curve, though single readings can be large or run the other way; further: nearly all actives have a fitted effect of over 50% in size
CBFb RUNX1 block – blocks binding between human CBF-beta and RUNX1 | AlphaScreen CBFb-His/RUNX1-biotin binding, biochemical | AID 1477 | Q01196+Q13951 | Potency, µM (top dose mostly 59.8 µM), most hits filed as inhibitors | 230,000 tested, under 10 active
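AlphaScreen binding: CBFb-His and RUNX1-biotin (30 nM each) preincubated 20 min, compound added for 15 min, then nickel and streptavidin beads for 90 min, all at room temperature. Disruption of the interaction by any mechanism counts as activity.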
ALDH1A1 inh – inhibitors of human aldehyde dehydrogenase 1A1. P00352. Purified ALDH1A1, NADH fluorescence, propionaldehyde substrate. Potency, µM (doses to about 75.3 µM), hits mostly inhibitors. 7.3% of 220,000 active; active means well fitted inhibition curve with a large enough effect, not every such curve was filed as active; inconclusive means small, poorly fitted or top-dose-only effect, or another doubt; inactive means no such curve, though single readings can be large or run the other way
Target sequence (P00352 whole entry, looked up): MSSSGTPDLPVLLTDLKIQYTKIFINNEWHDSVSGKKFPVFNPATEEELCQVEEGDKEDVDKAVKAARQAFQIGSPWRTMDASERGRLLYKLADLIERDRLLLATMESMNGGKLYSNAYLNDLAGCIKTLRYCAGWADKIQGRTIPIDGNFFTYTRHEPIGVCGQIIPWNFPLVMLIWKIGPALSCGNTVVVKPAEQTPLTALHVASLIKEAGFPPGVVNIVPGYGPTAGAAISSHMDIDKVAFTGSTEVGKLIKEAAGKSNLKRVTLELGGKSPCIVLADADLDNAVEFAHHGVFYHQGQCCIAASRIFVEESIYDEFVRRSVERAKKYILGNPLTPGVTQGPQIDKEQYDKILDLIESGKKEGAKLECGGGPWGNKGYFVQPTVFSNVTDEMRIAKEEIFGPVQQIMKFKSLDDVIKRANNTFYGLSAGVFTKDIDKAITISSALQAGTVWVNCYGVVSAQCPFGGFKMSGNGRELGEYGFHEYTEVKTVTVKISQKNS
HTT aggregate – reduces HttQ103-GFP aggregates in PC12 cells | PC12 HttQ103-GFP aggregates, Acumen cytometry, 40 h | Potency, µM (titrated, usually from 46.1 µM), most hits filed as inhibitors | 1.1% of 220,000 active | AID 1688; further: nearly all actives have a fitted effect of over 60% in size
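Multiplexed with ATP-based cell death, this channel scores GFP aggregates in PC12 cells expressing inducible HTTex1-Q103-GFP. Induction used 100 nM tebufenozide; compounds were tested in concentration series.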
HPGD inh – HPGD (human) dehydrogenase inhibition; P15428; purified HPGD, NADH fluorescence kinetic, PGE2 substrate; Potency, µM, usual class: inhibitors; 4.3% of 150,000 active; AID 894; active means well fitted inhibition curve with a large enough effect, not every such curve was filed as active; inconclusive means small, poorly fitted or top-dose-only effect, or another doubt; inactive means no such curve, though single readings can be large or run the other way
Target sequence (P15428 whole entry, looked up): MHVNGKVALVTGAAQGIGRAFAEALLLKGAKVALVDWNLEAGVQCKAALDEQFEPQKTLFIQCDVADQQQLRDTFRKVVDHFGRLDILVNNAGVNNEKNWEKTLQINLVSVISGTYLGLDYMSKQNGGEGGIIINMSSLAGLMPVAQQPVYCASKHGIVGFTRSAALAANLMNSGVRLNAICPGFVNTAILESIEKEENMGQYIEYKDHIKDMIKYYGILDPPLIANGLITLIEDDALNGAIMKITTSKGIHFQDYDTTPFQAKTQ
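20 nM HPGD preincubated 15 min at room temperature with compound in 50 mM Tris-HCl pH 8, 0.01% Tween 20. Started with 1 mM NAD+ and 30 uM prostaglandin E2; NADH fluorescence (360/450 nm) read 5 times over 30-s intervals, last minus first.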
Large screens that a line does not name were inactive; ! = repeats disagree. Unless noted, the call rests on the fitted dose curve; in most records, active means well fitted curve in the direction sought with a large enough effect; inconclusive means small, poorly fitted or top-dose-only effect, or another doubt; inactive means no such curve, though single readings can be large; an effect the other way counts as inactive or inconclusive.

O=C(NC(=S)NCCSc1ccccc1)c1cccnc1	ALDH1A1 inh 14µM
CCc1[nH]nc2c1C1(C(=O)N(Cc3ccccc3)c3ccccc31)C(C#N)=C(N)O2 (centres undefined)	ALDH1A1 inh 7.9µM
CCc1cc2c(SCC(=O)NC3CCS(=O)(=O)C3)ncnc2s1 (centres undefined)	none (no result: HPGD inh)
COc1ccc(CNc2ncnc3ccc(-c4ccccc4CN(C)C)cc23)c(OC)c1	JMJD2E inh inconclusive, HPGD inh inconclusive (no result: CBFb RUNX1 block, HTT aggregate)
CN1C(=O)C2(C(C#N)=C(N)N(c3cc(Cl)cc(Cl)c3)C3=C2C(=O)CCC3)c2ccccc21 (centres undefined)	none
O=C1/C(=C\c2ccccn2)SC(=S)N1Nc1ncc(C(F)(F)F)cc1Cl	ALDH1A1 inh inconclusive, HPGD inh 32µM
Cc1cc(C(=O)OCc2nnc(-c3ccccc3)o2)c(C)n1-c1ccccc1	HTT aggregate 11µM, HPGD inh inconclusive
CC(C)(C)c1ccc(-c2n[nH]c(=S)n2/N=C/c2ccncc2)cc1	HPGD inh 11.2µM
Cc1cc(NC(=O)CSc2nncn2-c2ccccc2)no1	none (no result: HPGD inh)
CC(=O)c1cccc(NC(=S)NCCC2=CCCCC2)c1	ALDH1A1 inh inconclusive, HTT aggregate inconclusive
Cc1nn(C)c(C)c1/C=C1/SC(=S)NC1=O	ALDH1A1 inh inconclusive
O=C(Nc1ccon1)c1csc2c1CCCC2	HPGD inh inconclusive
Cc1ccccc1-c1nc2ccccc2c(=O)n1/N=C/c1ccccc1[N+](=O)[O-]	ALDH1A1 inh 14µM, HPGD inh 22µM
COc1cc(NC(=O)Cc2ccc([N+](=O)[O-])cc2)c(C(=O)O)cc1OC	JMJD2E inh inconclusive
CC(C)CCC(C(=O)O)C(C)CC(=O)NNC(=O)c1ccco1 (centres undefined)	none (no result: HPGD inh)
COCc1c(C#N)c(NCc2cc(OC)c(OC)c(OC)c2)nc(C)c1[N+](=O)[O-]	none (no result: ALDH1A1 inh, HPGD inh)
CS(=O)(=O)N(CC(=O)NCc1ccco1)c1cccc([N+](=O)[O-])c1	ALDH1A1 inh inconclusive (no result: HPGD inh)
CCCCNS(=O)(=O)c1ccc(S(=O)(=O)NCc2ccncc2)cc1	HTT aggregate 7.9µM (no result: HTT cytoprotect)
O=[N+]([O-])c1cccc(/C=N/n2c(-c3cccnc3)n[nH]c2=S)c1	JMJD2E inh inconclusive, ALDH1A1 inh 10µM, HPGD inh 20µM (no result: HTT cytoprotect)
CC(C)CNS(=O)(=O)c1ccc(CCC(=O)N2CCN(Cc3ccc4c(c3)OCO4)CC2)cc1	CBFb RUNX1 block inconclusive, HTT aggregate 11µM
CC(C(=O)O)C1CCC2C3CC=C4CC(O)CC[C@@]4(C)C3CC[C@]12C (some centres undefined)	none (no result: HTT cytoprotect, CBFb RUNX1 block, HTT aggregate)
COc1ccc(NS(=O)(=O)c2ccc(Cl)s2)cn1	none (no result: ALDH1A1 inh, HPGD inh)
c1cc(CSSCc2ccncc2)ccn1	ALDH1A1 inh 4µM (no result: JMJD2E inh, CBFb RUNX1 block, HTT aggregate)
Cc1cccc(-c2nnc(SCC(=O)Nc3nc4c(s3)CCCC4)n2C)c1	ALDH1A1 inh inconclusive
Cc1ccc(C(=O)CC2(O)C(=O)N(CN3CCOCC3)c3ccccc32)cc1 (centres undefined)	ALDH1A1 inh 14µM, HTT aggregate inconclusive
COC(=O)c1ccc(Oc2c(C)oc3cc(OCc4cnn(-c5ccccc5)c4)ccc3c2=O)cc1	none
Cc1cccc2sc(NC(=O)C3CCN(S(=O)(=O)c4cc([N+](=O)[O-])ccc4Cl)CC3)nc12	JMJD2E inh 13µM, ALDH1A1 inh 7.1µM
Cc1ccccc1N1C(=O)C(Cc2ccc(F)cc2)S/C1=C(\C#N)C(N)=O (centres undefined)	none (no result: ALDH1A1 inh, HPGD inh)
Cc1cc(C)c2cc(C#N)c(SCC(=O)Nc3ccc4c(c3)OCO4)nc2c1	none (no result: ALDH1A1 inh, HPGD inh)
COc1ccc(C2CC(=O)N3C(=C2C#N)SCC3(O)c2ccccc2)cc1 (centres undefined)	ALDH1A1 inh inconclusive, HTT aggregate inconclusive
O=C(O)COc1c(Cl)cc(/C=C2\NC(=O)NC2=O)cc1Br	ALDH1A1 inh 18µM (no result: HPGD inh)
CCCc1c(C(=O)Nc2ccc(N3CCOCC3)cc2)cnn1-c1ccccc1	ALDH1A1 inh 3.2µM (no result: HPGD inh)
CC(=O)N1CCc2ccccc2C1CC(=O)O (centres undefined)	none (no result: HPGD inh)
N[C@H]1[C@@H](C(=O)O)[C@H]2C=C[C@H]1C2	ALDH1A1 inh 0.5µM (no result: JMJD2E inh, CBFb RUNX1 block, HTT aggregate)
CCOC(=O)c1c(NC(=O)CN2C(=O)CN(C)C2=O)sc(C)c1C	none (no result: HPGD inh)
Cc1cc(/C=C2\SC(=S)NC2=O)c(C)n1-c1ccccc1	ALDH1A1 inh inconclusive (no result: HPGD inh)
NC(C(=O)O)C(O)C(=O)O (centres undefined)	none (no result: HTT cytoprotect, CBFb RUNX1 block, HTT aggregate)
CCC(NC(=O)c1ccccc1NC(=O)c1ccco1)C(=O)NNC(=O)c1ccncc1 (centres undefined)	none (no result: ALDH1A1 inh, HPGD inh)
COc1ccc(C(=O)O)cc1Nc1cc(C)nc2ncnn12	HPGD inh 25µM
COC(=O)c1ccc(O)c(Sc2cc(C(=O)OC)ccc2O)c1	JMJD2E inh inconclusive, ALDH1A1 inh 13µM, HTT aggregate inconclusive, HPGD inh 4µM
O=C(NCc1ccccc1)C1=C[C@@H](C2CC2)C[C@@H](OCc2ccc(CO)cc2)O1	ALDH1A1 inh 11µM (no result: HPGD inh)
COc1ccc(CCNC(=O)c2cc(C(C)C)on2)cc1OC	none
Cc1ccc(C(C)C)c(OCc2nn(CC(=O)c3ccc(Cl)cc3)c3[n+]2CCCCC3)c1	HTT aggregate inconclusive (no result: HPGD inh)
COc1ccccc1Oc1cc(-n2nc(C)cc2C)ncn1	ALDH1A1 inh inconclusive (no result: HTT cytoprotect)
CCCCNC(=O)c1ccc2c(SCC(=O)O)c3c(nc2c1)CCCC3	ALDH1A1 inh inconclusive, HPGD inh 12.6µM (no result: HTT cytoprotect)
COc1cc(C2c3cc4c(cc3C(OC3OC5COC(C)O[C@@H]5C(O)C3O)C3COC(=O)C23)OCO4)cc(OC)c1O (some centres undefined)	none (no result: HTT aggregate)
Cc1cccc(-n2c(C)cc(C(=O)NC3CCCCC3)c2C)c1	HPGD inh 0.71µM
Fc1cccc(Cl)c1CSc1nnnn1-c1ccc2c(c1)OCO2	ALDH1A1 inh 14µM
O=C(O)c1ccc(C2CCCCC2)cn1	JMJD2E inh inconclusive, HTT aggregate 3.16µM
CC(C)CN1C(=O)/C(=C(/C#N)C(=O)NC2CCCCC2)c2ccccc21	ALDH1A1 inh 5µM (no result: HPGD inh)
Clc1ccccc1-c1nccc(NCc2cccs2)n1	ALDH1A1 inh 14µM (no result: JMJD2E inh, CBFb RUNX1 block, HTT aggregate, HPGD inh)
Cc1ccc(-n2c(SCC3CCCCO3)nnc2-c2ccco2)cc1 (centres undefined)	ALDH1A1 inh inconclusive, HPGD inh 16µM
C=CC(C1=CC(=O)C(OC)=C(OC)C1=O)c1ccccc1 (centres undefined)	JMJD2E inh inconclusive, HPGD inh 20µM (no result: HTT cytoprotect, CBFb RUNX1 block, HTT aggregate)
CC(C)OCCCN1C=C2C(=O)C(C)(OC(=O)CCc3ccccc3)C(=O)C=C2C=C1c1ccc(C#N)cc1 (centres undefined)	JMJD2E inh 22µM!
COc1ccc(CCC(C)Nc2ccccc2F)cc1 (centres undefined)	none
O=C(c1cc2c(s1)CCCCC2)N1CCN(c2ncccn2)CC1	ALDH1A1 inh 14µM
CCOc1ccc(NC(=O)CC2SC(=O)N(c3ccccc3)C2=O)cc1 (centres undefined)	ALDH1A1 inh 7.94µM (no result: HPGD inh)
CCCCCCC[N+](CC)(CC)CCCCc1ccc(Cl)cc1	HTT aggregate inconclusive
